Screening results as filed in PubChem.
Rows were chosen to be rich in hits. Some 4.6% of all compounds tested hit in one or more screens of this group.
TIM10 inh: growth inhibitors of isogenic TIM10 control yeast, primary screen, counter-screen for tim10-1 yeast inhibitor project, luminescence, uHTS; S. cerevisiae TIM10 strain growth, BacTiter-Glo luminescence, 24 h; inhibition, % at 10 µM; hit rate 1.4% among 330,000;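 active = inhibition of 40% or more at the single tested concentration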;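 also: wild-type TIM10 isogenic control strain grown at permissive 25 °C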
tim23-1 inh: growth inhibitors of tim23-1 mutant yeast, primary screen, luminescence, uHTS | AID 463212, 2010 | inhibition, % at 20 µM | S. cerevisiae tim23-1 growth, BacTiter-Glo luminescence, 24 h | hit rate 1.3% among 330,000;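 active = growth inhibition of the mutant yeast at or above 50%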;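 also: temperature-sensitive mutant grown at 25 °C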
NLRP3 yeast inh: NALP3 inflammasome inhibitors in reconstituted yeast, primary screen, luminescence, uHTS. hit rate 0.39% among 330,000. Yeast reconstituted NLRP3/ASC/caspase-1, beta-gal luminescence, 24 h. inhibition, % at 10 µM;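 active = inhibition of 50% or more; inactive = inhibition below 50%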
tim10-1 inh: growth inhibitors of tim10-1 mutant yeast, primary screen, luminescence, uHTS; hit rate 2.2% among 330,000; S. cerevisiae tim10-1 ts strain growth, BacTiter-Glo, 24 h; AID 463190, 2010; inhibition, % at 20 µM;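 active = inhibition of at least 40%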;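 also: mutant grown at 25 °C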
SKKanGAS inh: S. pyogenes SKKanGAS growth inhibitors in kanamycin, primary screen, streptokinase expression inhibitor project, SKKanGAS strain, BacTiter-Glo luminescence | hit rate 1.3% among 300,000 | 6 h | inhibition, % at 7.5 µM;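 active = mean replicate score, as percent of positive control median, at least 50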;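 also: strain carries kanamycin resistance gene driven by streptokinase promoter and grows in 40 µg/ml kanamycin; loss of luminescence reflects streptokinase promoter inhibition or plain growth inhibition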
tim10-1 confirm: growth inhibitors of tim10-1 mutant yeast, confirmation, single concentration, luminescence, S. cerevisiae. shares compounds with tim10-1 inh. S. cerevisiae tim10-1 ts strain growth, BacTiter-Glo, 24 h. inhibition, % at 20 µM. hit rate 56% among 7,400;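 active = inhibition of yeast growth at or above a set limit in either of two repeat tests at 20 µM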;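 also: tim10-1 mutant grown at permissive 25 °C to find synthetic lethal compounds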
tim10 confirm: growth inhibitors of wild-type TIM10 yeast, confirmation, counter-screen for tim10-1 synthetic lethality project, single concentration, luminescence, S. cerevisiae | shares compounds with TIM10 inh | S. cerevisiae tim10 strain growth, BacTiter-Glo luminescence, 24 h | inhibition, % at 10 µM | hit rate 63% among 4,600;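 active = inhibition of yeast growth at or above a set limit in either of two replicates at 10 µM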; also: this counterscreen used the strain with wild-type TIM10
tim23-1 confirm: tim23-1 mutant yeast growth inhibitors, confirmation, luminescence, single concentration; shares compounds with tim23-1 inh; S. cerevisiae tim23-1 growth, BacTiter-Glo luminescence, 24 h; inhibition, % at 20 µM; hit rate 83% among 4,400; AID 463218, 2010;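 active = inhibition above about 39% in either of two replicate wells at 20 µM, limit read from the data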;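 also: temperature-sensitive tim23-1 mutant grown at 25 °C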
Large screens that a line does not name were inactive (follow-up assays come after a bar, where shown).

COc1ccc(S(=O)(=O)N/N=C(/C)c2ccncc2)c(OC)c1	none
O=C(Nc1ccccc1Cl)c1ccccc1Oc1ccc(C(F)(F)F)cc1[N+](=O)[O-]	tim23-1 inh 56, tim10-1 inh 44 | tim10-1 confirm 36 | tim23-1 confirm 51
COc1ccc(OC)c(NC(=O)CSc2nnc(CNC(=O)c3cccs3)o2)c1	none
CCCN1C(=O)/C(=C/c2nc3ccccc3c(=O)[nH]2)c2ccccc21	TIM10 inh 42, tim23-1 inh 52, tim10-1 inh 51 | tim10-1 confirm 36 | tim10 confirm inactive | tim23-1 confirm 55
O=[N+]([O-])c1ccccc1S(=O)(=O)Nc1ccc(S(=O)(=O)Nc2nccs2)cc1	TIM10 inh 51, tim23-1 inh 63, tim10-1 inh 61 | tim10-1 confirm 63 | tim10 confirm 54 | tim23-1 confirm 56
CCn1c(SC)nnc1C1CCN(CC(=O)Nc2ccccc2N2CCOCC2)CC1	none
O=C(Oc1ccccc1/C=C\C(=O)c1cc2ccccc2o1)c1ccccc1	TIM10 inh 50, tim23-1 inh 50, tim10-1 inh 47 | tim10-1 confirm 41 | tim10 confirm 31 | tim23-1 confirm 49
COc1ccc(NC(=O)n2ncc3cc(Cl)ccc32)cc1OC	none
Oc1ccc(/C=N/Nc2ccc(C(F)(F)F)cn2)c(O)c1	TIM10 inh 65, tim23-1 inh 78, tim10-1 inh 65 | tim10-1 confirm 44 | tim10 confirm 72 | tim23-1 confirm 78
CNC(=O)/C(C#N)=C/c1cccc(Oc2ccccc2)c1	TIM10 inh 78, tim23-1 inh 91, tim10-1 inh 87 | tim10-1 confirm 90 | tim10 confirm 78 | tim23-1 confirm 80
COc1ccc(C(=O)/C=C/c2cccs2)c(OC(=O)N2CCOCC2)c1	TIM10 inh 52, tim23-1 inh 51, tim10-1 inh 50 | tim10-1 confirm 34 | tim10 confirm 40 | tim23-1 confirm 42
CCn1c(/C=C2\C(=O)N(C)c3ccccc32)nc2ccccc2c1=O	TIM10 inh 43, tim23-1 inh 52, tim10-1 inh 45 | tim10-1 confirm 39 | tim10 confirm inactive | tim23-1 confirm 52
CCc1ccc(NC(=S)N(Cc2ccc(Cl)cc2)Cc2ccc(C(=O)O)cc2)cc1	none
CCOc1ccc(C(=O)/C=C/c2cn(CN3CCN(C)CC3)c3ccccc23)cc1	tim23-1 inh 68, tim10-1 inh 40 (no result: SKKanGAS inh) | tim10-1 confirm inactive | tim23-1 confirm 51
Cc1cc(Nc2ccccc2)nc(NCc2ccccc2)n1	none
Cc1cccc(CN2CCc3c([nH]c4ccccc34)C2)c1	none
Cc1ccc(C(=O)CSC2=C(C#N)C(c3ccco3)C3=C(CC(C)(C)CC3=O)N2)cc1 (centres undefined)	none
Cc1ccc(C)c(NC(=O)c2ccc(S(=O)(=O)N(C)CC3CCCO3)cc2)c1 (centres undefined)	SKKanGAS inh inconclusive
CCc1nc(Nc2cc(OC)ccc2OC)c2oc3ccccc3c2n1	none
CCCc1[nH][nH]c(=O)c1C(c1cccc(Cl)c1)C(C#N)C#N (centres undefined)	none
O=C1C(=O)N(Cc2ccco2)C(c2cccs2)/C1=C(\O)c1cccc([N+](=O)[O-])c1 (centres undefined)	none
O=C(N/N=C/c1ccccn1)c1sc2ccccc2c1Cl	tim23-1 inh 76, tim10-1 inh 48 | tim10-1 confirm 41 | tim23-1 confirm 64
Oc1c(Cl)cc(Cl)cc1C=Nc1ccc2c(c1)OCCO2	TIM10 inh 47, tim23-1 inh 77, tim10-1 inh 46 | tim10-1 confirm inactive | tim10 confirm 32 | tim23-1 confirm 81
C#Cc1cccc(NC(=O)c2ccc(Cl)cc2Cl)c1	TIM10 inh 59, tim23-1 inh 68, tim10-1 inh 53 | tim10-1 confirm 43 | tim10 confirm 52 | tim23-1 confirm 61
Cc1[nH]n(-c2ccccc2)c(=O)c1C(C[N+](=O)[O-])c1ccccc1Cl (centres undefined)	TIM10 inh 44, tim23-1 inh 74, tim10-1 inh 61 | tim10-1 confirm 59 | tim10 confirm 56 | tim23-1 confirm 75
CC1CCc2nc(NC(=O)CN3CCN(c4ccc(F)cc4)CC3)sc2C1 (centres undefined)	tim23-1 inh 55, tim10-1 inh 51 | tim10-1 confirm inactive | tim23-1 confirm inactive
Cc1ccccc1OCCC(=O)Nc1cc(S(=O)(=O)N2CCOCC2)ccc1OC(C)C	none
Cc1cc(C)n(-c2cc(C(C)(C)C)nc3c(-c4ccccc4)cnn23)n1	tim23-1 inh 51, tim10-1 inh 47 | tim10-1 confirm 41 | tim23-1 confirm 48
CCC1CCC2(CC1)NC(=O)N(CC(=O)N1CCc3ccccc31)C2=O (centres undefined)	none (no result: SKKanGAS inh)
Cn1ccsc1=NC(=O)c1ccc([N+](=O)[O-])o1	tim23-1 inh 57, tim10-1 inh 50 | tim10-1 confirm inactive | tim23-1 confirm 58
N#C/C(=C\c1ccc(Cl)cc1)c1nc2ccccc2o1	tim23-1 inh 76, tim10-1 inh 51 | tim10-1 confirm 49 | tim23-1 confirm 75
COc1ccc(OC)c(S(=O)(=O)Nc2ccc(-c3ccc4nncn4n3)cc2)c1	none
Fc1ccc(CN2CCN(c3ncnc4scc(-c5ccc(F)cc5)c34)CC2)cc1	tim23-1 inh 54, tim10-1 inh 50 | tim10-1 confirm 46 | tim23-1 confirm 53
Oc1c(Br)cc(Cl)cc1C=Nc1ccccc1Br	tim23-1 inh 84, tim10-1 inh 46 | tim10-1 confirm inactive | tim23-1 confirm 79
CCOc1ccccc1OCCCC(=O)N1CCN(S(=O)(=O)c2ccc(C)cc2C)CC1	none (no result: SKKanGAS inh)
COc1cc(/C=C2\SC(=S)N(CCCCC(=O)O)C2=O)ccc1OS(=O)(=O)c1ccc(C)cc1	none
Clc1ncnc2scc(-c3ccc(Br)cc3)c12	tim23-1 inh 50 | tim10-1 confirm inactive | tim23-1 confirm 52
Cc1ccc(SCC(=O)OCn2nnc3ccccc3c2=O)cc1C	tim23-1 inh 67, tim10-1 inh 42 | tim10-1 confirm inactive | tim23-1 confirm 51
COc1cccc(/C=C(/C(=O)OCC(N)=O)c2ccccc2)c1	none
COc1ccc(OC)c(S(=O)(=O)n2ccnc2C(C)C)c1	none
